# Experimental data from PubChem BioAssay (NCI).
# Compounds without any hit were thinned out: in the full panel of roughly 79,000, 15% have a hit. Values without a mark were called inactive. The source made the active and inactive calls. Cut-off read from the data, not from the text of the source: active = growth inhibition above about 70%; inactive = the rest.
# Columns and labels:
# [1] = NCI Yeast Anticancer Drug Screen. Data for the rad52 strain (AID 147);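 note: 0% = growth of vehicle-treated control cultures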; details: S. cerevisiae rad52 mutant growth inhibition, stronger effect = higher value
# Procedure, shortened: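 Genetically altered yeast (DNA damage repair defect) treated with compound; inhibition calculated relative to vehicle.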
# [2] = NCI Yeast Anticancer Drug Screen. Data for the wt1 strain (AID 149);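 note: 0% = growth of vehicle-treated wt1 cultures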; details: S. cerevisiae wt1 strain (SPY 50644) growth inhibition, stronger effect = higher value
# Procedure, shortened: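 Readout: yeast growth inhibition, normalised to vehicle controls, in the wt1 strain exposed to test compounds.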
# [3] = NCI Yeast Anticancer Drug Screen. Data for the rad50EPP+ strain (AID 151);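 note: 0% = growth of vehicle-treated control cultures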; details: S. cerevisiae rad50 mutant strain, stronger effect = higher value
# Procedure, shortened: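 Strain rad50EPP+; compound exposure; % growth inhibition vs vehicle.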
# [4] = NCI Yeast Anticancer Drug Screen. Data for the mgt1 strain (AID 153); details: S. cerevisiae mgt1 mutant growth inhibition, stronger effect = higher value
# Procedure, shortened: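 Read-out: yeast growth inhibition vs vehicle control. Strain mgt1, drawn from a panel altered in DNA damage repair or cell cycle control.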
# [5] = NCI Yeast Anticancer Drug Screen. Data for the rad50 strain (AID 155);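 note: 0% = growth of vehicle-only cultures of the same strain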; details: S. cerevisiae rad50 strain growth inhibition, stronger effect = higher value
# Procedure, shortened: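 Compounds were tested on a yeast strain with an engineered DNA damage repair alteration; the reported value is growth inhibition normalised to vehicle treatment.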
# [6] = NCI Yeast Anticancer Drug Screen. Data for the mec2-1 strain (AID 157); details: S. cerevisiae mec2-1 strain, stronger effect = higher value
# Procedure, shortened: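 Cells of the genetically defined mec2-1 yeast strain are incubated with test compound. Inhibition of growth is calculated against vehicle-treated controls.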
# [7] = NCI Yeast Anticancer Drug Screen. Data for the rad14 strain (AID 159);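 note: 0% = growth of vehicle-treated control cultures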; details: S. cerevisiae rad14 strain growth inhibition, stronger effect = higher value
# Procedure, shortened: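 Compound-treated yeast with a defined DNA-repair lesion; growth inhibition normalised to vehicle-treated cultures.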
# [8] = NCI Yeast Anticancer Drug Screen. Data for the sgs1 mgt1 strain (AID 161);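 note: 0% = growth of cultures given vehicle only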; details: S. cerevisiae sgs1 mgt1 strain, stronger effect = higher value
# Procedure, shortened: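 Read-out: growth inhibition vs vehicle controls. Cells: mutant yeast strain deficient in DNA damage repair.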
# [9] = NCI Yeast Anticancer Drug Screen. Data for the CLN2oe strain (AID 163);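 note: 0% = growth of vehicle-only control cultures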; details: S. cerevisiae CLN2oe strain, stronger effect = higher value
# Procedure, shortened: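 Strain altered in cell-cycle control, incubated with compound; growth compared to solvent-treated controls.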
# [10] = NCI Yeast Anticancer Drug Screen. Data for the cln2 rad14 strain (AID 165);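 note: 0% = growth equal to vehicle treated cultures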; details: S. cerevisiae cln2 rad14 strain, stronger effect = higher value
# Procedure, shortened: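 The screen exposed genetically defined yeast (cln2 rad14) to test compounds and scored growth inhibition relative to vehicle-treated controls.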
# [11] = NCI Yeast Anticancer Drug Screen. Data for the bub3 strain (AID 167); details: S. cerevisiae bub3 mutant strain, stronger effect = higher value
# Procedure, shortened: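 Growth of a checkpoint-deficient yeast mutant is measured after compound exposure. Values represent inhibition relative to vehicle.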
# [12] = NCI Yeast Anticancer Drug Screen. Data for the wt2 strain (AID 169);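 note: 0% = growth of vehicle-treated yeast cultures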; details: S. cerevisiae wt2 strain growth inhibition, stronger effect = higher value
# Procedure, shortened: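 Steps: yeast strain treated with compound; growth recorded; inhibition calculated relative to cultures given vehicle alone.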
# [13] = NCI Yeast Anticancer Drug Screen. Data for the mlh1 strain (AID 171);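 note: 0% = growth of vehicle-treated control cultures of the same strain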; details: S. cerevisiae mlh1 strain growth inhibition, stronger effect = higher value
# Procedure, shortened: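 Yeast screen: mutant strain plus compound, growth scored against vehicle control wells.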
# [14] = NCI Yeast Anticancer Drug Screen. Data for the sgs1 strain (AID 173);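 note: 0% = growth of vehicle-only control cultures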; details: S. cerevisiae sgs1 mutant, stronger effect = higher value
# Procedure, shortened: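 Inhibition of yeast growth served as the measure. The mutant strain was treated with each compound, and growth was normalised to cultures receiving vehicle alone.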
# [15] = NCI Yeast Anticancer Drug Screen. Data for the mlh1 rad18 strain (AID 175); details: S. cerevisiae mlh1 rad18 strain growth inhibition, stronger effect = higher value
# Procedure, shortened: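 Compound-treated yeast growth, normalised to vehicle controls. Strain bears defined DNA repair mutations.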
# [16] = NCI Yeast Anticancer Drug Screen. Data for the rad18 strain (AID 177); details: S. cerevisiae rad18 mutant growth inhibition, stronger effect = higher value
# Procedure, shortened: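 Inhibition values reflect reduced yeast growth compared with vehicle-treated controls, using a strain engineered with a DNA damage repair defect.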
# [17] = at 5.0 µM (retest, dose inferred, filed as 0.5)
# [18] = at 50.0 µM (retest, dose inferred, filed as 5.0)
structure (smiles),measurement,setting,value
BrC1C2CCC3OC3C12 (stereo unspecified),growth inhibition,[1]; at 1.2 µM,3%
same,growth inhibition,[1]; at 3.7 µM,16%
same,growth inhibition,[1]; at 11.0 µM,97% (active)
same,growth inhibition,[1]; at 33.0 µM,99% (active)
same,growth inhibition,[1]; at 100.0 µM,99% (active)
same,growth inhibition,[2]; at 1.2 µM,0%
same,growth inhibition,[2]; at 3.7 µM,1%
same,growth inhibition,[2]; at 11.0 µM,96% (active)
same,growth inhibition,[2]; at 33.0 µM,98% (active)
same,growth inhibition,[2]; at 100.0 µM,99% (active)
same,growth inhibition,[3]; at 1.2 µM,9%
same,growth inhibition,[3]; at 3.7 µM,27%
same,growth inhibition,[3]; at 11.0 µM,70% (active)
same,growth inhibition,[3]; at 33.0 µM,89% (active)
same,growth inhibition,[3]; at 100.0 µM,96% (active)
same,growth inhibition,[4]; at 1.2 µM,2%
same,growth inhibition,[4]; at 3.7 µM,3%
same,growth inhibition,[4]; at 11.0 µM,77% (active)
same,growth inhibition,[4]; at 33.0 µM,99% (active)
same,growth inhibition,[4]; at 100.0 µM,99% (active)
same,growth inhibition,[5]; at 1.2 µM,3%
same,growth inhibition,[5]; at 3.7 µM,7%
same,growth inhibition,[5]; [17],41%
same,growth inhibition,[5]; at 11.0 µM,92% (active)
same,growth inhibition,[5]; at 33.0 µM,97% (active)
same,growth inhibition,[5]; [18],99% (active)
same,growth inhibition,[5]; at 50.0 µM,99.5% (active)
same,growth inhibition,[5]; at 100.0 µM,98% (active)
same,growth inhibition,[6]; at 1.2 µM,0%
same,growth inhibition,[6]; at 3.7 µM,5%
same,growth inhibition,[6]; [17],28%
same,growth inhibition,[6]; at 11.0 µM,93% (active)
same,growth inhibition,[6]; at 33.0 µM,99% (active)
same,growth inhibition,[6]; [18],100% (active)
same,growth inhibition,[6]; at 50.0 µM,99.7% (active)
same,growth inhibition,[6]; at 100.0 µM,99% (active)
same,growth inhibition,[7]; at 1.2 µM,0%
same,growth inhibition,[7]; at 3.7 µM,3%
same,growth inhibition,[7]; at 11.0 µM,98% (active)
same,growth inhibition,[7]; at 33.0 µM,99% (active)
same,growth inhibition,[7]; at 100.0 µM,99% (active)
same,growth inhibition,[8]; [17],65%
same,growth inhibition,[8]; [18],100% (active)
same,growth inhibition,[8]; at 50.0 µM,99.5% (active)
same,growth inhibition,[9]; at 1.2 µM,2%
same,growth inhibition,[9]; at 3.7 µM,-3%
same,growth inhibition,[9]; at 11.0 µM,53%
same,growth inhibition,[9]; at 33.0 µM,99% (active)
same,growth inhibition,[9]; at 100.0 µM,99% (active)
same,growth inhibition,[10]; [17],8%
same,growth inhibition,[10]; [18],99% (active)
same,growth inhibition,[10]; at 50.0 µM,99% (active)
same,growth inhibition,[11]; at 1.2 µM,-4%
same,growth inhibition,[11]; at 3.7 µM,-5%
same,growth inhibition,[11]; [17],2%
same,growth inhibition,[11]; at 11.0 µM,42%
same,growth inhibition,[11]; at 33.0 µM,99% (active)
same,growth inhibition,[11]; [18],100% (active)
same,growth inhibition,[11]; at 50.0 µM,99.3% (active)
same,growth inhibition,[11]; at 100.0 µM,99% (active)
same,growth inhibition,[12]; at 1.2 µM,-1%
same,growth inhibition,[12]; at 3.7 µM,2%
same,growth inhibition,[12]; at 11.0 µM,98% (active)
same,growth inhibition,[12]; at 33.0 µM,99% (active)
same,growth inhibition,[12]; at 100.0 µM,99% (active)
same,growth inhibition,[13]; at 1.2 µM,-1%
same,growth inhibition,[13]; at 3.7 µM,4%
same,growth inhibition,[13]; at 11.0 µM,86% (active)
same,growth inhibition,[13]; at 33.0 µM,99% (active)
same,growth inhibition,[13]; at 100.0 µM,99% (active)
same,growth inhibition,[14]; at 1.2 µM,-1%
same,growth inhibition,[14]; at 3.7 µM,11%
same,growth inhibition,[14]; at 11.0 µM,98% (active)
same,growth inhibition,[14]; at 33.0 µM,99% (active)
same,growth inhibition,[14]; at 100.0 µM,99% (active)
same,growth inhibition,[15]; [17],74% (active)
same,growth inhibition,[15]; [18],99% (active)
same,growth inhibition,[15]; at 50.0 µM,99.5% (active)
CC1(C)CC(=O)C(C=NC(=S)C(N)=S)=C(O)C1,growth inhibition,[1]; at 1.2 µM,-47%
same,growth inhibition,[1]; at 3.7 µM,-57%
same,growth inhibition,[1]; at 11.0 µM,-63%
same,growth inhibition,[1]; at 33.0 µM,-49%
same,growth inhibition,[1]; at 100.0 µM,69%
same,growth inhibition,[2]; at 1.2 µM,-30%
same,growth inhibition,[2]; at 3.7 µM,-39%
same,growth inhibition,[2]; at 11.0 µM,-37%
same,growth inhibition,[2]; at 33.0 µM,-16%
same,growth inhibition,[2]; at 100.0 µM,21%
same,growth inhibition,[3]; at 1.2 µM,-43%
same,growth inhibition,[3]; at 3.7 µM,-49%
same,growth inhibition,[3]; at 11.0 µM,-46%
same,growth inhibition,[3]; at 33.0 µM,-51%
same,growth inhibition,[3]; at 100.0 µM,-25%
same,growth inhibition,[4]; at 1.2 µM,-13%
same,growth inhibition,[4]; at 3.7 µM,0%
same,growth inhibition,[4]; at 11.0 µM,3%
same,growth inhibition,[4]; at 33.0 µM,21%
same,growth inhibition,[4]; at 100.0 µM,84% (active)
same,growth inhibition,[5]; at 1.2 µM,-15%
same,growth inhibition,[5]; at 3.7 µM,-14%
same,growth inhibition,[5]; [17],-26%
same,growth inhibition,[5]; at 11.0 µM,-13%
same,growth inhibition,[5]; at 33.0 µM,6%
same,growth inhibition,[5]; [18],14%
same,growth inhibition,[5]; at 50.0 µM,15.5%
same,growth inhibition,[5]; at 100.0 µM,69%
same,growth inhibition,[6]; at 1.2 µM,-40%
same,growth inhibition,[6]; at 3.7 µM,-34%
same,growth inhibition,[6]; [17],-6%
same,growth inhibition,[6]; at 11.0 µM,-41%
same,growth inhibition,[6]; at 33.0 µM,-19%
same,growth inhibition,[6]; [18],22%
same,growth inhibition,[6]; at 50.0 µM,74.1% (active)
same,growth inhibition,[6]; at 100.0 µM,91% (active)
same,growth inhibition,[7]; at 1.2 µM,-18%
same,growth inhibition,[7]; at 3.7 µM,-7%
same,growth inhibition,[7]; at 11.0 µM,-16%
same,growth inhibition,[7]; at 33.0 µM,-18%
same,growth inhibition,[7]; at 100.0 µM,19%
same,growth inhibition,[8]; [17],-2%
same,growth inhibition,[8]; [18],8%
same,growth inhibition,[8]; at 50.0 µM,35.5%
same,growth inhibition,[9]; at 1.2 µM,-35%
same,growth inhibition,[9]; at 3.7 µM,-25%
same,growth inhibition,[9]; at 11.0 µM,-30%
same,growth inhibition,[9]; at 33.0 µM,-10%
same,growth inhibition,[9]; at 100.0 µM,96% (active)
same,growth inhibition,[10]; [17],23%
same,growth inhibition,[10]; [18],32%
same,growth inhibition,[10]; at 50.0 µM,10.3%
same,growth inhibition,[11]; at 1.2 µM,-30%
same,growth inhibition,[11]; at 3.7 µM,-20%
same,growth inhibition,[11]; [17],18%
same,growth inhibition,[11]; at 11.0 µM,-24%
same,growth inhibition,[11]; at 33.0 µM,-31%
same,growth inhibition,[11]; [18],38%
same,growth inhibition,[11]; at 50.0 µM,6.15%
same,growth inhibition,[11]; at 100.0 µM,91% (active)
same,growth inhibition,[12]; at 1.2 µM,-47%
same,growth inhibition,[12]; at 3.7 µM,-52%
same,growth inhibition,[12]; at 11.0 µM,-59%
same,growth inhibition,[12]; at 33.0 µM,-41%
same,growth inhibition,[12]; at 100.0 µM,20%
same,growth inhibition,[13]; at 1.2 µM,-31%
same,growth inhibition,[13]; at 3.7 µM,-26%
same,growth inhibition,[13]; at 11.0 µM,-9%
same,growth inhibition,[13]; at 33.0 µM,6%
same,growth inhibition,[13]; at 100.0 µM,91% (active)
same,growth inhibition,[14]; at 1.2 µM,-28%
same,growth inhibition,[14]; at 3.7 µM,-31%
same,growth inhibition,[14]; at 11.0 µM,-29%
same,growth inhibition,[14]; at 33.0 µM,-15%
same,growth inhibition,[14]; at 100.0 µM,65%
same,growth inhibition,[15]; [17],-7%
same,growth inhibition,[15]; [18],75% (active)
same,growth inhibition,[15]; at 50.0 µM,45.2%
same,growth inhibition,[16]; at 1.2 µM,-8%
same,growth inhibition,[16]; at 3.7 µM,-4%
same,growth inhibition,[16]; at 11.0 µM,-15%
same,growth inhibition,[16]; at 33.0 µM,-1%
same,growth inhibition,[16]; at 100.0 µM,70% (active)
